VP16 counter – VP16 counterscreen qHTS for inhibitors of ROR gamma transcriptional activity; Drosophila S2 Gal4-VP16 UAS-luciferase, luminescence, 20 h; Potency, µM (titrated, usually from 53.6 µM), inactives show at the top dose activity, negative = inhibition, actives largely listed as inhibitors; 310,000 compounds, 3.5% hits;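 further: Gal4-VP16 expression switched on by copper sulfate through the metallothionein promoter; nearly all actives have a fitted effect of over 50% in size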
Sfp inh – qHTS Assay for Inhibitors of Bacillus subtilis Sfp phosphopantetheinyl transferase (PPTase); 4'-phosphopantetheinyl transferase ffp (Bacillus subtilis), Q9F4F7; Biochemical Sfp PPTase activity, qHTS; Potency, µM, for inactives: largest response in the series, negative = inhibition, usual class: inhibitors; 310,000 compounds, 3.5% hits; AID 1490, 2009;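 further: the enzyme is Sfp with the accession as filed and its product quenches rhodamine fluorescence; 0% = enzyme reaction without inhibitor and -100% = no enzyme wells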
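Reaction rates are the 30-min fluorescence difference (ex 525, em 598 nm) in wells containing 15 nM Sfp, 5 uM rhodamine-CoA and 12.5 uM BHQ-2-YbbR at pH 7.6 with 10 mM MgCl2.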
ALDH1A1 inh – qHTS Assay for Inhibitors of Aldehyde Dehydrogenase 1 (ALDH1A1); 220,000 compounds, 7.3% hits; Aldehyde dehydrogenase 1A1 (Homo sapiens), P00352; Purified ALDH1A1, NADH fluorescence, propionaldehyde substrate; Potency, µM (doses to about 75.3 µM), without a hit: at the top dose activity, negative = inhibition, usual class: inhibitors; AID 1030, 2008; active means well fitted inhibition curve with a large enough effect, not every such curve was filed as active; inconclusive means small, poorly fitted or top-dose-only effect, or another doubt; inactive means no such curve, though single readings can be large or run the other way;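 further: plate controls were no enzyme wells and a reference inhibitor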
PLK1 PBD block – qHTS for Inhibitors of PLK1-PDB (polo-like kinase 1 - polo-box domain): Primary Screen | 360,000 compounds, 2.8% hits | Potency, µM, for the others: max response, negative = inhibition, usual class: inhibitors | Plk1 PBD binding of FITC phosphopeptide, fluorescence polarization; further: series mostly up to about 57 µM; nearly all actives have a fitted effect of over 65% in size
RORgamma inh – qHTS for inhibitors of ROR gamma transcriptional activity; Nuclear receptor ROR-gamma (Mus musculus), P51450; Drosophila S2 Gal4-RORgamma UAS-luciferase reporter, 20 h; Potency, µM (top dose mostly 53.6 µM), without a hit: at the highest dose activity change, negative = inhibition, hits mostly inhibitors; 310,000 compounds, 5.4% hits; further: nearly all actives have a fitted effect of over 60% in size
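Stable Schneider cell line, Gal4 DNA-binding domain fused to ROR gamma, UAS-luciferase. Cmpd 1 hr RT → CuSO4 700 uM final → 20 hr RT → luciferase reagent 10 min → luminescence.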
* = called active by the depositor; ? = inconclusive; . = not tested or not shown; [ ] = another dose, or the depositor's remark. Hits are enriched below; roughly 12% of the tested compounds scored in any of these assays. Unless noted, the call rests on the fitted dose curve; in most records, active means well fitted curve in the direction sought with a large enough effect; inconclusive means small, poorly fitted or top-dose-only effect, or another doubt; inactive means no such curve, though single readings can be large; an effect the other way counts as inactive or inconclusive. Unless noted, on the % scale 0 is the no-effect control and ±100 the full control effect; potency means the concentration at half of the fitted maximal effect.

SMILES | VP16 counter | Sfp inh | ALDH1A1 inh | PLK1 PBD block | RORgamma inh
O=C(O)[C@@H]1[C@@H]2C[C@H]([C@@H](Br)[C@H]2N2C(=O)CCC2=O)[C@@H]1C(=O)O | . | . | -3%[13.5 µM] | . | .
COc1ccc(NC(=O)c2nc[nH]c2C(=O)N2CCN(C(=O)OC(C)(C)C)CC2)cc1 | ? | 6% | . | -14% | ?
C[C@@H]1COc2cccc(N3CCSCC3)c2S(=O)(=O)N1 | . | . | . | -4% | .
Cc1ccc(C(=O)N2CCN(c3cc(=O)[nH]nc3-c3ccccc3)CC2)cc1 | 3% | 18% | 16µM* | 2% | 0%
COc1cccc(C(=O)N2CCOCC2)c1OC | 1% | 13% | 1% | -16% | 4%
Cc1ccc(-n2ncc3c(N4CCC(C(N)=O)CC4)ncnc32)c(C)c1 | 27% | 20% | -2% | -3% | 31%
CN1CCN(NC(=O)/C=C/c2cccc(Cl)c2)CC1 | -9% | -1% | . | 0% | -14%
Cc1noc(C)c1-c1cncnc1-n1ccnc1 | -8% | 8% | 8% | . | -7%
CC1CCN(c2ccccc2NC(=O)c2ccc(F)cc2)CC1 | -14% | -3% | ? | -1% | -6%
CCOC(=O)c1ccc(NC(=O)CSCCC(=O)O)cc1 | ? | 16% | 32µM* | 1% | ?
CCc1cc(C(=O)OC)c(NC(=O)c2ccoc2C)s1 | 1% | -8% | . | -25% | 0%

Screens from PubChem BioAssay.
